# High-throughput results deposited in PubChem BioAssay by National Center for Advancing Translational Sciences (NCATS).
# FMDV antiviral: High Throughput Screening for Foot and Mouth Disease Virus Antivirals; FMDV antiviral cell-based qHTS; Potency, µM (series often up to 57.9 µM), without a hit: at the highest dose activity change, negative = inhibition, usual class: inhibitors; 410,000 compounds, 1.2% hits; AID 1159524, 2015; calls by dose curve; tested in HEK293T cells; also: read-out not given here; nearly all actives have a fitted effect of over 45% in size
# Sm TGR inh: qHTS Assay for the Inhibitors of Schistosoma Mansoni Peroxiredoxins | Potency, µM (series often up to 114 µM), without a hit: at the highest dose activity change, negative = inhibition, most hits filed as inhibitors | Schistosoma mansoni thioredoxin glutathione reductase (TGR), Q962Y6 | 360,000 compounds, 3% hits | purified TGR, DTNB reduction, TNB absorbance 405 nm; active = well fitted inhibition curve with a large enough effect; inconclusive = small, poorly fitted or top-dose-only effect; inactive = no such curve, though single readings can be large or run the other way; also: nearly all actives have a fitted effect of over 60% in size
#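 Kinetic colorimetric format: TGR-catalysed, NADPH-driven DTNB reduction monitored via TNB absorbance. Enzyme dispensed at 20 nM; compound exposure 15 min at room temperature before reaction start.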
# Lassa entry inh: qHTS for Inhibitors of binding or entry into cells for Lassa Virus; Potency, µM (series often up to 37.9 µM), without a hit: at the highest dose activity change, negative = inhibition, hits mostly inhibitors; 300,000 compounds, 1.2% hits; AID 540256, 2011; Lassa virus pseudotype entry inhibition, cell reporter; calls by dose curve; tested in HEK293 cells; also: nearly all actives have a fitted effect of over 50% in size
# MARV entry inh: qHTS for inhibitors of binding or entry into cells for Marburg Virus. Marburg virus pseudotyped entry inhibition, cell reporter. Potency, µM (series often up to 37.8 µM), inactives show at the highest dose activity change, negative = inhibition, hits mostly inhibitors. 300,000 compounds, 1.8% hits; calls by dose curve; tested in HEK293 cells
# VACV Venus inh: qHTS for Stage-Specific Inhibitors of Vaccinia Orthopoxvirus: Venus Reporter Primary qHTS. Vaccinia virus Venus reporter expression, fluorescence. Potency, µM (highest dose often 36.5 µM), without a hit: top-dose activity change, negative = inhibition, usual class: inhibitors. 330,000 compounds, 0.46% hits. AID 720580, 2013; calls by dose curve; tested in A549 cells; also: nearly all actives have a fitted effect of over 30% in size
# Vaccinia mCherry: qHTS for Stage-Specific Inhibitors of Vaccinia Orthopoxvirus: mCherry Reporter Primary qHTS; Potency, µM (series often up to 36.5 µM), for the others: top-dose activity change, negative = inhibition, actives largely listed as inhibitors; 310,000 compounds, 0.63% hits; Vaccinia virus mCherry reporter infection, fluorescence; calls by dose curve; tested in A549 cells; also: nearly all actives have a fitted effect of over 35% in size
# Numbers without * were called inactive; i = inactive; ? = inconclusive; · = not tested or not shown; [ ] = remark or other dose. Rows were chosen to be rich in hits. Some 5.4% of all compounds tested hit in one or more screens of this group. % is scaled to controls: 0 for no effect and ±100 for the full control effect; potency is read from the fitted curve at half-maximal effect.
SMILES,FMDV antiviral,Sm TGR inh,Lassa entry inh,MARV entry inh,VACV Venus inh,Vaccinia mCherry
CCOc1ccc(N2C(=O)CC(SCCN)C2=O)cc1 (configuration not stated),13%,?,12%,-5%,·,·
CCOC(=O)Nc1ccc2c(c1)N(C(=O)N1CCN(C)CC1)c1ccccc1S2,0%,-2%,5%,?,·,·
Cc1ccc(C2=CC(C)(c3ccc(C)cc3)Nc3nc(C(F)(F)F)nn32)cc1 (configuration not stated),-22%,0%,-24%,?,-8%,-4%
CC1C(=O)N(Cc2ccc([N+](=O)[O-])cc2)c2ccccc2N1C(=O)c1c(F)cccc1F (configuration not stated),35µM*,5%,?,?,-22%,-20%
O=C(/C(=N\Nc1ccc([N+](=O)[O-])cc1)Sc1nnnn1-c1ccccc1)c1ccccc1,?,1%,12%,0.89µM*,?,?
COc1ccccc1CNS(=O)(=O)c1ccc2c(c1)NC(=O)C(C)C(=O)N2 (configuration not stated),-9%,-3%,15%[46.1 µM],?,-9%,-17%
CCCCCOc1ccc(NC(=O)Cn2c(-c3nonc3N)nc3ccccc32)cc1,-2%,-1%,-11%[46.1 µM],·,-3%,-2%
C[C@]1(O)CC(=O)C=C[C@H]1Nc1ccccc1,25µM*,·,·,·,?,?
CCOC(=O)c1c(-c2ccccc2)csc1NC(=O)c1nc(S(=O)(=O)CC)ncc1Cl,14µM*,2µM*,-17%[46.1 µM],?,?,?
COc1ccc(-n2nnc(-c3nc(-c4ccc5c(c4)OCO5)no3)c2C)cc1Cl,-11%,13%,29%[46.1 µM],·,-4%,-8%
C/C(=N/NC(=O)CNC(=O)/C=C/c1ccco1)c1ccc(Cl)cc1,11%,8.9µM*,-8%,?,-12%,-8%
CCn1ccc2cc(S(=O)(=O)N3CCCN(C(=O)NCC(=O)OC)CC3)ccc21,-1%,-6%,4%[46.1 µM],·,-1%,-13%
O=C(C1CCCN(S(=O)(=O)Cc2ccccc2)C1)N1CCC(Cc2ccccc2)CC1 (configuration not stated),40µM*,-18%,-17%,-28%,·,·
O=c1oc2ccccc2c2c1C1O[C@](c3ccsc3)(Cc3c1ccc1ccccc31)O2,·,8.9µM*,·,·,·,·
Cc1ccccc1C(=O)NNS(=O)(=O)c1ccc(F)cc1,44%,·,·,·,-11%,-10%
CCOC(=O)[C@]12C[C@@H]3OCCN(C(=O)N[C@@H]1c1ccccc1)[C@@H]32,·,·,·,2%[14.2 µM],·,·
CCOc1ccc(N(CC(=O)NCc2ccc(C)cc2)S(=O)(=O)c2c(C)noc2C)cc1,-7%,9%,22%[46.1 µM],2%[46.1 µM],3%,2%
NC(=O)C1CCN(C2CC(=O)N(c3cccc(F)c3)C2=O)CC1 (configuration not stated),-21%,35µM*,5%,-9%,-3%,·
COc1ccc(NC(=O)CN(C)CC(=O)c2[nH]c(C)c(C(C)=O)c2C)cc1,4%,?,·,·,·,·
C=C(C)CNC(=S)Nc1cccc(N)n1,7%,2.8µM*,-11%,-2%[46.1 µM],-10%,i
CC(/C=N/n1c(-c2n[nH]c3c2CCC3)n[nH]c1=S)=C\c1ccco1,-13%,35µM*,0%,-22%[46.1 µM],1%[7.34 µM],i[7.34 µM]
COc1ccc2c(c1)C(C)=CC(C)(C)N2S(=O)(=O)c1ccc(C)cc1,?,-6%[57.1 µM],?,?,-23%,?
O=[N+]([O-])/C(C(Cl)=C(Cl)Cl)=C1\Nc2ccccc2O1,26%,14µM*,-2%,0%,-13%,-7%
O=C1CC(c2ccc(F)cc2)CC2=C1C(c1ccc([N+](=O)[O-])o1)Nc1ccccc1N2 (configuration not stated),-3%,16µM*,?,10µM*,-8%,?
CCOC(=O)C(NS(=O)(=O)c1ccccc1)(C(F)(F)F)P(=O)(OC(C)C)OC(C)C (configuration not stated),-5%,35µM*,-17%,10%,-14%,·
SMILES,FMDV antiviral,Sm TGR inh,Lassa entry inh,MARV entry inh,VACV Venus inh,Vaccinia mCherry
COc1ccc(S(=O)(=O)NCCSCc2ccco2)cc1Cl,1%,32µM*,?,?,-13%,·
COC(=O)C1CCCCN1Cc1ccc2c(c1)CN(C(=O)c1ccc(F)cc1)CCO2 (configuration not stated),-8%,·,·,·,-1%,-6%
CCOC(=O)c1sc(=S)n(C)c1NC(=O)c1ccc(C(C)(C)C)cc1,25µM*,3%,?,14µM*,-23%,-14%
CC(=O)c1cc(NC(=O)c2ccccc2)c(=O)oc1C,-8%,35µM*,-1%,8%[46.1 µM],-7%,-14%
Cc1ccc(-c2nc(CS(=O)(=O)CC(=O)N3CC(C)CC(C)C3)c(C)o2)cc1 (configuration not stated),?,2.2µM*,·,·,-11%,-16%
CC(C)N(CC(=O)Nc1ccc(Cl)cc1C(F)(F)F)C(=O)CCl,16µM*,18µM*,?,10µM*,-24%,?
Cc1cc(NC(c2cccnc2)c2c(C)[nH]c3ccccc23)no1 (configuration not stated),2%,2.8µM*,-8%,-12%,-10%,·
CSc1ccc(CCNc2ncnc3onc(C)c23)cc1,-2%,-6%,?,·,-21%,-11%
COc1ccc(N2C(=O)CC(Sc3nnc(-c4ccccc4F)n3C)C2=O)cc1 (configuration not stated),-10%,2.8µM*,·,·,·,·
Cc1ccc(-c2nn(CC(=O)NC3CCCC3)c3c2cnc2ccc(F)cc23)cc1C,33%,2%,?,·,3%,-8%
CCOc1ccc(-n2c(=O)c3c(C)c(C)sc3n(CC(=O)c3ccccc3)c2=O)cc1,-23%,0%,?,12%[46.1 µM],-7%,-21%
CCOC(=O)c1cccc(NC(=O)CCCn2c(C)c3cnn(-c4ccccc4)c(=O)c3c2C)c1,?,4%,-26%[46.1 µM],-25%[46.1 µM],-7%,-10%
O=C(CC1Sc2ncnn2C1=O)Nc1ccc(Br)cc1 (configuration not stated),-10%,1µM*,·,·,3%,-11%
COC(=O)CNC(=O)Cn1ccc2ccccc2c1=O,-22%,4%,2%,6%,-12%,·
CCOc1ccc(S(N)(=O)=O)cc1-c1nc2c(C(C)(C)C)nn(C)c2c(=O)[nH]1,25%,20%,-23%,-2%[46.1 µM],-22%,-11%
CC1=C(C#N)C(=O)N(C2CCS(=O)(=O)C2)C(=O)/C1=C\c1ccc(C)o1 (configuration not stated),·,16µM*,·,·,·,·
CCc1c(C(=O)OC)ncc2[nH]c3cc(OC)c(OC)cc3c12,?,·,·,?,-20%,i
Cc1cccc(NC(c2ccc(C)s2)c2ccc3ccc(C)nc3c2O)n1 (configuration not stated),?,45µM*,11%,2%,-10%,-13%
